Several values for one entry are separate records, joined by “and”; a condition that tells them apart may be missing. Equal values may be shown once. Inconclusive results are not listed. Activity calls are given as the source filed them. Rule for the calls, unless noted: active = hit-call score of the fitted dose curve at least 0.9, where 1 is the maximum; inactive = score below 0.9.

Assay [1] is described as follows: ACEA_ER_80hr: ACEA Biosciences xCELLigence Real-Time Cell Analysis on Estrogen Receptor Agonism for Proliferation (AID 2282667; active = hit-call score of the fitted dose curve at least 0.9, where 1 is the maximum). Conditions: T47D proliferation, impedance (xCELLigence), 80 h. The essentials:
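Cell-growth kinetics were measured by impedance in T47D cells treated continuously with compound (top 100 uM final, 1:4 steps, 8 points). Activity at 80 h was scored as signal gain over the DMSO baseline.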

The nature of assay [2]: ATG_CRE_CIS: Attagene CIS-FACTORIAL HepG2 Assay for human cAMP Responsive Element (CRE) binding protein 3 (AID 2282926). Conditions: HepG2 CRE cis-reporter, Attagene multiplexed mRNA; actives raise or lower the signal. The method, boiled down: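 We dosed HepG2 cells bearing multiple cis-promoter reporter units for 24 h and measured reporter mRNA by RT-PCR with capillary electrophoresis detection. Bidirectional concentration-response fitting used DMSO as negative control.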

Assay [3] addresses CCAAT/enhancer-binding protein beta (Homo sapiens) (UniProt P17676). Nature of the assay: ATG_C_EBP_CIS: Attagene CIS-FACTORIAL HepG2 Assay for human CCAAT/Enhancer Binding Protein (C/EBP) beta (AID 2282927). Conditions: HepG2 Attagene cis-factorial transcription factor reporter; actives raise or lower the signal. The method, boiled down:
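Chemical-treated HepG2 cells (24 h) bearing cis-regulated reporter constructs were processed for total RNA, then reverse transcription, PCR amplification, fluorescent primer extension and fragment analysis; gain- and loss-of-signal were fitted against DMSO.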

A short description of assay [4]: ATG_CMV_CIS: Attagene CIS-FACTORIAL HepG2 Assay for human CMV (Internal Marker) (AID 2282928).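 Note: endpoint acts as a background internal control marker rather than a target.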 The note with it: HepG2 CMV promoter reporter, transcription factor profiling; actives raise or lower the signal. The method, boiled down:
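CMV internal-marker background readout in transiently transfected HepG2 cells bearing cis-regulated reporter units. Reporter mRNA is measured 24 h after dosing by RT-PCR and capillary electrophoresis, with bidirectional fitting against DMSO.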

Assay [5] can be described thus: ATG_DR4_LXR_CIS: Attagene CIS-FACTORIAL HepG2 Assay for human Liver X Receptor (LXR), DR4 submotif (AID 2282929). The note with it: HepG2 Attagene DR4 cis-reporter, mRNA transcription; actives raise or lower the signal. The method, boiled down: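 Transiently transfected HepG2 liver cells; cis-regulated reporters; 24 h dosing. RT-PCR plus CE read-out of reporter mRNA. DMSO baseline, bidirectional curve fitting.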

Assay [6] concerns the target Aryl hydrocarbon receptor (Homo sapiens) (UniProt P35869). Kind of assay: ATG_Ahr_CIS: Attagene CIS-FACTORIAL HepG2 Assay for human Aryl Hydrocarbon Receptor (Ahr) (AID 2282930). The note with it: HepG2 AhR cis-factorial reporter transcription; actives raise or lower the signal. The method, boiled down: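 Following 24 h of chemical dosing, transfected HepG2 liver cells with cis-driven reporter units were lysed for RNA; reporter mRNA was quantified via RT-PCR and capillary electrophoresis, and responses fitted bidirectionally from DMSO.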

Assay [7] is described as follows: ATG_AP_1_CIS: Attagene CIS-FACTORIAL HepG2 Assay for human Activator Protein 1 (AP-1) (AID 2282931). The note with it: HepG2 Attagene cis-factorial AP-1 reporter mRNA; actives raise or lower the signal. The method, boiled down: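 We transfected HepG2 cells transiently with a set of cis-regulated reporter transcription units, dosed them for 24 h, and quantified reporter mRNA via RT-PCR and capillary electrophoresis, scoring gain or loss of signal relative to DMSO.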

The nature of assay [8]: ATG_BRE_CIS: Attagene CIS-FACTORIAL HepG2 Assay for human Bone Morphogenetic Protein (BMP) Response Element (BRE) (AID 2282933). Conditions: HepG2 BMP response element reporter, Attagene transcription factor profiling; actives raise or lower the signal. The method, boiled down: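 After a 24 h chemical treatment, transiently transfected HepG2 cells were lysed for RNA; reporter transcripts were quantified by fluorescent RT-PCR and capillary electrophoresis, normalised to DMSO.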

Assay [9] has as its target Retinoic acid receptor alpha (Homo sapiens) (UniProt P10276). Kind of assay: ATG_DR5_RAR_CIS: Attagene CIS-FACTORIAL HepG2 Assay for human Retinoic Acid Receptor Alpha (RARE), DR5 submotif (AID 2282934). Conditions: HepG2 Attagene cis-factorial RARE DR5 reporter, mRNA; actives raise or lower the signal. The essentials: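 Transfected HepG2 reporter cells are exposed to chemicals for 24 h. Then RNA is extracted and the DR5 element reporter transcript is measured by RT-PCR and capillary electrophoresis, with bidirectional curve fitting relative to DMSO.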

A short description of assay [10]: ATG_AP_2_CIS: Attagene CIS-FACTORIAL HepG2 Assay for human Activator Protein 2 (AP-2) (AID 2282932). The note with it: HepG2 AP-2 cis-reporter, Attagene transcription factor profiling; actives raise or lower the signal. The method, boiled down:
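Bidirectional curve fitting against DMSO was applied to reporter mRNA signals from HepG2 cells 24 h after dosing. Cis-promoter reporter units, transiently transfected, were read by RT-PCR plus capillary electrophoresis.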

Sequence of CCAAT/enhancer-binding protein beta (Homo sapiens) (P17676 whole entry, looked up, the tested form may be a part): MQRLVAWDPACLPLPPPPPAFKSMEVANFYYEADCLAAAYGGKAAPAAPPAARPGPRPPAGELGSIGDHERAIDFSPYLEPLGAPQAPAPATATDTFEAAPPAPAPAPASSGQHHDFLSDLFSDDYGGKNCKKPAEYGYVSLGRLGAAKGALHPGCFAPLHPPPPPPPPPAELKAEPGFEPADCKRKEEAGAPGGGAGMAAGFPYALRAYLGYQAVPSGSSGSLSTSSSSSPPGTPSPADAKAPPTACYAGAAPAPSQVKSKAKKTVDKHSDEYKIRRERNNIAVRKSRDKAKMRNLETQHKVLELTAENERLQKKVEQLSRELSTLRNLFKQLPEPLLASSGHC
Sequence of Retinoic acid receptor alpha (Homo sapiens) (P10276 whole entry, looked up): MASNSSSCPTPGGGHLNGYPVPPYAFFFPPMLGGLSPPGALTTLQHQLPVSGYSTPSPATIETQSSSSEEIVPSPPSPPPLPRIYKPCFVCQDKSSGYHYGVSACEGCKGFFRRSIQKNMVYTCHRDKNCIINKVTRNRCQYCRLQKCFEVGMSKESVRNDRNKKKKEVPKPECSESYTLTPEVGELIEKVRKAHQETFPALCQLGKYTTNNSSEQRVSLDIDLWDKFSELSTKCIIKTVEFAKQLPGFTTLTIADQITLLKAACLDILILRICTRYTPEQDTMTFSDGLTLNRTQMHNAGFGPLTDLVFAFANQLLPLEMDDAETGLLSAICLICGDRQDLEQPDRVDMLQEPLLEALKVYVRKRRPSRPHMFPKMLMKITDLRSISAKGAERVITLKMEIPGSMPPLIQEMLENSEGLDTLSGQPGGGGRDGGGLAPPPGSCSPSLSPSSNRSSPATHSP
Sequence of Aryl hydrocarbon receptor (Homo sapiens) (P35869 whole entry, looked up): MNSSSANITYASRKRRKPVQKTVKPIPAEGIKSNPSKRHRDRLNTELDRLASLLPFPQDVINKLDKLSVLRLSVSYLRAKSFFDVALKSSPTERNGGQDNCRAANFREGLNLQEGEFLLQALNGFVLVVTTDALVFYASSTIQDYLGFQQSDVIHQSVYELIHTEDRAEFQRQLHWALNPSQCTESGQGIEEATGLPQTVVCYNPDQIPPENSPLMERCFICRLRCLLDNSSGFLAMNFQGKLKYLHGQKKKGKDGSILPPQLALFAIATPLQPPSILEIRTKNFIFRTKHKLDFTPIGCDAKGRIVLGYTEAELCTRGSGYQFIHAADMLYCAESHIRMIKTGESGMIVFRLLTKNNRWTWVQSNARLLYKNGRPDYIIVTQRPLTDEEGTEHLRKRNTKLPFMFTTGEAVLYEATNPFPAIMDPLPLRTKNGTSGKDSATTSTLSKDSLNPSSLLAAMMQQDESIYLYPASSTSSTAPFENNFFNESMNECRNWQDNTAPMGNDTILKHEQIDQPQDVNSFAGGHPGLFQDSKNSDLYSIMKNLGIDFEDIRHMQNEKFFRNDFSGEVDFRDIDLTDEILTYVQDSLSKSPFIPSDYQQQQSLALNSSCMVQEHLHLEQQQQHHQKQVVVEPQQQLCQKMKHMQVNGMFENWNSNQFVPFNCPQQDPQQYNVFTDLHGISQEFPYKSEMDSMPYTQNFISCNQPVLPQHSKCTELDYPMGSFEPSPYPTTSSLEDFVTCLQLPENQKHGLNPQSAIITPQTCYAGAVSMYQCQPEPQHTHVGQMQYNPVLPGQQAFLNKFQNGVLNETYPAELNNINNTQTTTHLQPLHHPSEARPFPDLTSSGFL

As for `CCN(Cc1cccc(S(=O)(=O)O)c1)c1ccc(C(=C2C=CC(=[N+](CC)Cc3cccc(S(=O)(=O)O)c3)C=C2)c2ccc(O)cc2S(=O)(=O)[O-])cc1`, the result in assay [1], in assay [2], in assay [3], in [4], in assay [5] and in assay [7] was inactive. Moreover, the outcome in [8] and in assay [9] was inactive. Further, the half-maximal activity concentration (AC50) in assay [6] was 33 µM (active).

As to `CS(C)(=O)=O`, the result in assay [1], in assay [2], in [3], in [4], in assay [5] and in assay [6] was inactive. Moreover, the compound was classed as inactive in [7], in assay [10], in [8] and in assay [9].

With `C1COCCN1`, the compound was classed as inactive in assay [1], in [2], in assay [3], in assay [4], in assay [5] and in assay [6]. Moreover, the call in [7], in assay [8] and in assay [9] was inactive.

As to `O=C(Cl)C(F)(F)C(F)(F)C(F)(F)C(F)(F)C(F)(F)C(F)(F)C(F)(F)C(F)(F)F`, the compound was called inactive in [1], in assay [2], in assay [3], in assay [4], in assay [6] and in [10]. Moreover, the compound was classed as inactive in assay [8] and in assay [9]. The values for the concentration at half-maximal activity (AC50) in assay [5] and in [7] were 13 µM (active) and 16.1 µM (active), respectively.

With `OCC(F)(F)C(F)(F)C(F)(F)C(F)F`, the call in [1], in [2], in [3], in [4], in assay [5] and in assay [6] was inactive. The call in [7], in [10], in assay [8] and in assay [9] was inactive.

Regarding `C=C(C)C(=O)OCCC(F)(F)C(F)(F)C(F)(F)C(F)(F)C(F)(C(F)(F)F)C(F)(F)F`, the result in [1], in assay [2], in assay [3], in assay [4], in assay [5] and in [6] was inactive. Also, the compound was called inactive in assay [7], in assay [8] and in assay [9].

Consider `CC(C)c1ccccc1N`, for which the compound was called inactive in assay [1], in assay [2], in [3], in [4], in assay [5] and in assay [6]. The compound was called inactive in [7], in assay [10], in [8] and in assay [9].

Consider `O=C(O)C=C(C(F)(F)F)C(F)(F)F`, for which the compound was called inactive in assay [1], in assay [2], in assay [3], in [4], in [5] and in [6]. Further, the compound was called inactive in assay [7], in [10], in [8] and in assay [9].

Regarding `O=C(O)C(F)(F)C(F)(F)C(F)(F)C(F)(F)C(F)(F)C(F)(F)C(F)(F)C(F)(F)C(F)(F)C(F)F`, the concentration at half-maximal activity (AC50) in assay [1] is 18.8 µM (active); in [7] it was 26.6 µM (active). In addition, the outcome in assay [2], in [3], in assay [4], in assay [5], in [6] and in assay [10] was inactive. The compound was called inactive in assay [8] and in assay [9].

On to `CCCCNc1ccccc1`, for which the outcome in [1], in [2], in [3], in [4], in [5] and in assay [6] was inactive. The compound was classed as inactive in assay [7], in [10], in [8] and in assay [9].

On to `CC(C)(C)C(=O)CC(=O)C(F)(F)C(F)(F)C(F)(F)F`, for which the call in assay [1], in assay [2], in assay [3], in [4], in assay [5] and in [6] was inactive. For the same compound, the compound was classed as inactive in [7], in assay [8] and in assay [9].

`CO[Si](OC)(c1ccccc1)c1ccccc1`: the compound was classed as inactive in assay [1], in assay [2], in assay [3], in assay [4], in assay [5] and in assay [6]. Moreover, the compound was classed as inactive in assay [7], in [10], in [8] and in [9].

As to `Oc1ccc(Nc2ccccc2)cc1`, the result in [1], in assay [2], in [3], in [5], in assay [6] and in assay [7] was inactive. Also, the outcome in assay [8] and in [9] was inactive. The half-maximal activity concentration (AC50) in assay [4] was 41.8 µM (active).

`FC(F)(Br)C(F)(F)C(F)(F)C(F)(F)C(F)(F)C(F)(F)Br`: in [1], the half-maximal activity concentration (AC50) is 42.7 µM (active). The compound was classed as inactive in assay [2], in assay [3], in assay [4], in assay [5], in assay [6] and in assay [7]. In addition, the result in assay [10], in assay [8] and in assay [9] was inactive.

Regarding `Cc1ccc(S(=O)(=O)NCl)cc1`, the compound was called inactive in assay [1], in [2], in [3], in assay [4], in [5] and in assay [7]. Moreover, the outcome in assay [8] was inactive. Also, in assay [6], the concentration at half-maximal activity (AC50) was 66.9 µM (active) and 61.9 µM (active).

For `OCC(F)(F)C(F)(F)C(F)(F)C(F)(F)C(F)(F)C(F)(F)F`, the compound was called inactive in [1], in assay [2], in assay [4], in assay [5], in assay [6] and in assay [7]. Moreover, the compound was called inactive in [10], in assay [8] and in [9]. In addition, the AC50 in assay [3] was 204 µM (active).
